Compounds without any hit were thinned out: in the full panel of roughly 83,000, 20% have a hit.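 Activity criterion: percent growth below 10, measured after cells in 96-well plates were exposed to a single compound concentration for 48 hours.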 Unmarked numbers belong to inactive results. The source made the active and inactive calls.
tested on: MDA-MB-468 breast; test: NCI-60 one-dose screen, 48 h (100 = growth as untreated, 0 = no growth, -100 = all killed); conditions: 10 µM unless noted

Row | SMILES | growth
1 | [Cl][Hg][n]1c(-c2ccco2)nc2ccccc21 | 94.4%
2 | COP(=O)(OC)C(O)c1ccc(Cl)cc1 (stereo not given) | 108%
3 | CCCCCCCC[N+]12CN3CN(CN(C3)C1)C2 | 93.4%
4 | O=C(CBr)Nc1ccc(Cl)cc1 | 92.8%
5 | CCC(=O)C(CC(C)N1CCCCCC1)(c1ccccc1)c1ccccc1 (stereo not given) | 95.6%
6 | CNC(=O)Oc1ccc(C(C)(C)C)cc1OC(=O)NC | 88.4%
7 | CC1(C)N=C(N)N=C(N)N1c1ccc(CCC(=O)Nc2ccc(S(=O)(=O)F)cc2)c(Cl)c1 | 64.2%
8 | Cc1c2cc(Cl)c3ccccc3c2c[n+]2ccccc12 | -71.5% (active)
9 | Clc1cccc(N2COOC3(OOC2)C2CC4CC(C2)CC3C4)c1 | 77.7%
10 | CC1(C)C(C(=O)c2cn(CCCCF)c3ccccc23)C1(C)C | 103%
11 | C[C@]12CC[C@H](OC3OC(O)C(O)C(O)C3O)C=C1CCC1C2CC[C@]2(C)[C@@H](c3ccc(=O)oc3)CC[C@]12O (stereo not given in full) | -63.8% (active)
12 | O=C1NC(=O)C(=C/C=C/c2ccccc2)C(=O)N1 | 44.2%
13 | c1cc2c(c3c1CCNC3)OCO2 | 87.4%
14 | CC(=O)C(c1c(O)c2ccccc2oc1=O)c1cc(=O)oc2c1ccc1ccccc12 (stereo not given) | 96.6%
15 | CC(=O)O[C@H]1C[C@H](O[C@H]2[C@@H](O)C[C@H](O[C@H]3[C@@H](O)C[C@H](O[C@H]4CC[C@@]5(C)C(CCC6C5C[C@@H](O)[C@]5(C)[C@@H](C7=CC(=O)OC7)CC[C@]65O)C4)O[C@@H]3C)O[C@@H]2C)O[C@H](C)[C@H]1O[C@@H]1O[C@H](CO)[C@@H](O)[C@H](O)[C@H]1O (stereo not given in full) | -56.2% (active)

Reference: PubChem BioAssay (NCI)
